From PubChem BioAssay (EPA / NIEHS)
Calls of active or inactive are those of the source. Rule for the calls: active = hit-call score of the fitted dose curve at least 0.9, where 1 is the maximum; inactive = score below 0.9.

What follows are molecules tested on succinate dehydrogenase complex iron sulfur subunit B (SDHB), SDHB (gene 6390) (assay: LTEA_HepaRG_SDHB: Life Technologies and Expression Analysis (LTEA) Assay for succinate dehydrogenase complex iron sulfur subunit B (SDHB) using HepaRG (AID 2283528)). Conditions: mRNA level, 48 h; actives raise or lower the signal.
Summary of the method: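 A human HepaRG culture in serum-free induction medium received test chemicals for 48 h over an eight-point range capped at 100 uM. SDHB expression change was quantified by qRT-PCR.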

Row | Compound | outcome | AC50
1 | C=C(C)CN(CC)c1c([N+](=O)[O-])cc(C(F)(F)F)cc1[N+](=O)[O-] | inactive | 
2 | N#Cc1c[nH]cc1-c1cccc2c1OC(F)(F)O2 | inactive | 
3 | CCN(CC)c1nc(C)cc(OP(=S)(OC)OC)n1 | inactive | 
4 | O=C(Nc1ccccc1-c1ccc(Cl)cc1)c1cccnc1Cl | inactive | 
5 | COC(=O)NS(=O)(=O)c1ccc(N)cc1 | inactive | 
6 | CC(C)Oc1cccc(NC(=O)c2ccccc2C(F)(F)F)c1 | inactive | 
7 | CCCC(=NOCC)C1=C(O)CC(CC(C)SCC)CC1=O (stereo unspecified) | inactive | 
8 | CC(C)=CC1C(C(=O)OCc2coc(Cc3ccccc3)c2)C1(C)C (stereo unspecified) | inactive | 
9 | CC1(C)C(C=C(Cl)Cl)C1C(=O)OC(C#N)c1cccc(Oc2ccccc2)c1 (stereo unspecified) | inactive | 
10 | CNC(=O)N(C)c1nnc(C(C)(C)C)s1 | inactive | 
11 | CCCCOCN(C(=O)CCl)c1c(CC)cccc1CC | inactive | 
12 | Nc1cnn(-c2ccccc2)c(=O)c1Cl | inactive | 
13 | CNC(=O)Oc1cccc2ccccc12 | inactive | 
14 | CC(C)N1C(=O)N(c2ccccc2)CSC1=NC(C)(C)C |  | 50 µM (active)
15 | CCSC(=O)N1CCCCCC1 | inactive | 
16 | COP(=O)(OC)O/C(C)=C/C(=O)N(C)C | inactive | 
17 | Nc1c(Cl)c(F)nc(OCC(=O)O)c1Cl | inactive | 
18 | O=C(O)c1c(Cl)ccc2cc(Cl)cnc12 | inactive | 
19 | N#Cc1c(Cl)cccc1Cl | inactive | 
20 | CC1(C)C(C(=O)OC(C#N)c2cccc(Oc3ccccc3)c2)C1(C)C (stereo unspecified) | inactive | 
21 | COCC(C)N(C(=O)CCl)c1c(C)csc1C (stereo unspecified) | inactive | 
22 | COC(=O)c1c(C(F)F)nc(C(F)(F)F)c(C2=NCCS2)c1CC(C)C | inactive | 
23 | CC(C)N1C(=O)c2ccccc2NS1(=O)=O | inactive | 
24 | CCOP(=S)(OCC)Oc1nc(Cl)n(C(C)C)n1 | inactive | 

Each molecule was assayed on Signal transducer and activator of transcription 3 (Homo sapiens) (UniProt P40763) (assay: LTEA_HepaRG_STAT3: Life Technologies and Expression Analysis (LTEA) Assay for Signal transducer and activator of transcription (STAT3) using HepaRG (AID 2283529)). Conditions: mRNA level, 48 h; actives raise or lower the signal.
Sequence of Signal transducer and activator of transcription 3 (Homo sapiens) (P40763 whole entry, looked up): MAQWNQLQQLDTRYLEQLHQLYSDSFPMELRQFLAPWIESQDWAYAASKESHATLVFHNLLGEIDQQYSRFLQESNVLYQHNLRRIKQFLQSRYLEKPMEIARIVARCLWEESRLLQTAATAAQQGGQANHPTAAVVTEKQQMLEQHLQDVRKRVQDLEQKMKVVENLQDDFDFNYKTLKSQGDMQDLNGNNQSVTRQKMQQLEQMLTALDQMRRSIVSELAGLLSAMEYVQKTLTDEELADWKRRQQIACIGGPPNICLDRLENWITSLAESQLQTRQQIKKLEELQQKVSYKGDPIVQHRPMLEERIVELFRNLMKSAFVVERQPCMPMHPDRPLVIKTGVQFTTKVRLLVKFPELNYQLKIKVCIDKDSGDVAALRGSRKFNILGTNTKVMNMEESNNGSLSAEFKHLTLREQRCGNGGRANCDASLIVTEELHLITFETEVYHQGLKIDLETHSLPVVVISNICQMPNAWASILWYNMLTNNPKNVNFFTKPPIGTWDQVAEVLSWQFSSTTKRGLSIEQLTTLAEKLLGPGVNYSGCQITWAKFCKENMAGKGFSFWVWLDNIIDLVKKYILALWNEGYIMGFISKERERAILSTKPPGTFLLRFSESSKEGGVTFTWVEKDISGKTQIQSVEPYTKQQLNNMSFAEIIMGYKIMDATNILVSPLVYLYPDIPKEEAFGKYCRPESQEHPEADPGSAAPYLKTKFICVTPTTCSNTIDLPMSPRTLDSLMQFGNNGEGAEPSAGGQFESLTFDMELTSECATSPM
Summary of the method: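 Differentiated HepaRG cells, serum-free induction medium, dosed 48 h in duplicate, 8 half-log concentrations from 100 uM in 0.5% DMSO. STAT3 mRNA by qRT-PCR, normalised to ACTB, GAPDH, POLR2A; bidirectional fit versus DMSO.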

Row | Compound | outcome | AC50
25 | C=C(C)CN(CC)c1c([N+](=O)[O-])cc(C(F)(F)F)cc1[N+](=O)[O-] | inactive | 
26 | N#Cc1c[nH]cc1-c1cccc2c1OC(F)(F)O2 | inactive | 
27 | CCOc1nc(C(Cl)(Cl)Cl)ns1 |  | 50 µM (active)
28 | CCN(CC)c1nc(C)cc(OP(=S)(OC)OC)n1 | inactive | 
29 | O=C(Nc1ccccc1-c1ccc(Cl)cc1)c1cccnc1Cl |  | 0.539 µM (active)
30 | COC(=O)NS(=O)(=O)c1ccc(N)cc1 | inactive | 
31 | CC(C)NC(=O)N1CC(=O)N(c2cc(Cl)cc(Cl)c2)C1=O |  | 5.78 µM (active)
32 | CC(C)Oc1cccc(NC(=O)c2ccccc2C(F)(F)F)c1 | inactive | 
33 | O=C1C2CC=CCC2C(=O)N1SC(Cl)(Cl)Cl (stereo unspecified) | inactive | 
34 | OC(c1ccc(Cl)cc1)(c1ccc(Cl)cc1)C(Cl)(Cl)Cl | inactive | 
35 | COc1ccc(-c2ccccc2)cc1NNC(=O)OC(C)C | inactive | 
36 | CCCC(=NOCC)C1=C(O)CC(CC(C)SCC)CC1=O (stereo unspecified) | inactive | 
37 | CC(C)=CC1C(C(=O)OCc2coc(Cc3ccccc3)c2)C1(C)C (stereo unspecified) | inactive | 
38 | CC1(C)C(C=C(Cl)Cl)C1C(=O)OC(C#N)c1cccc(Oc2ccccc2)c1 (stereo unspecified) | inactive | 
39 | CO/N=C(/C1=NOCCO1)c1ccccc1Oc1ncnc(Oc2ccccc2Cl)c1F |  | 6.5 µM (active)
40 | CNC(=O)N(C)c1nnc(C(C)(C)C)s1 | inactive | 
41 | N#CN=C1SCCN1Cc1ccc(Cl)nc1 | inactive | 
42 | CCCCOCN(C(=O)CCl)c1c(CC)cccc1CC | inactive | 

Row | Compound | outcome | AC50
43 | Nc1cnn(-c2ccccc2)c(=O)c1Cl | inactive | 
44 | O=c1n(Cl)c(=O)n(Cl)c(=O)n1Cl | inactive | 
45 | CNC(=O)Oc1cccc2ccccc12 | inactive | 
46 | CC(C)N1C(=O)N(c2ccccc2)CSC1=NC(C)(C)C | inactive | 
47 | CCSC(=O)N1CCCCCC1 | inactive | 
48 | COP(=O)(OC)O/C(C)=C/C(=O)N(C)C | inactive | 
49 | Nc1c(Cl)c(F)nc(OCC(=O)O)c1Cl | inactive | 
50 | Cc1cc(C)nc(Nc2ccccc2)n1 | inactive | 
51 | O=C(O)c1c(Cl)ccc2cc(Cl)cnc12 | inactive | 
52 | N#Cc1c(Cl)cccc1Cl | inactive | 
53 | CC1(C)C(C(=O)OC(C#N)c2cccc(Oc3ccccc3)c2)C1(C)C (stereo unspecified) | inactive | 
54 | COCC(C)N(C(=O)CCl)c1c(C)csc1C (stereo unspecified) | inactive | 
55 | Cc1c(COC(=O)[C@@H]2[C@H](/C=C(\Cl)C(F)(F)F)C2(C)C)cccc1-c1ccccc1 | inactive | 
56 | CCCN(CC)CC1COC2(CCC(C(C)(C)C)CC2)O1 (stereo unspecified) | inactive | 
57 | COC(=O)c1c(C(F)F)nc(C(F)(F)F)c(C2=NCCS2)c1CC(C)C | inactive | 
58 | CCCCC(O)(Cn1cncn1)c1ccc(Cl)cc1Cl (stereo unspecified) |  | 85.9 µM (active)
59 | CC(C)N1C(=O)c2ccccc2NS1(=O)=O | inactive | 
60 | CCOP(=S)(OCC)Oc1nc(Cl)n(C(C)C)n1 | inactive | 

Each molecule was assayed on solute carrier (SLCO1B1), SLCO1B1 (gene 10599) (assay: LTEA_HepaRG_SLCO1B1: Life Technologies and Expression Analysis (LTEA) Assay for solute carrier (SLCO1B1) using HepaRG (AID 2283530)). Conditions: mRNA level, 48 h; actives raise or lower the signal.
Summary of the method: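 HepaRG, serum-free induction medium, 48 h dosing, 8-pt half-log from 100 uM, 0.5% DMSO vehicle, duplicates. Readout: SLCO1B1 mRNA, qRT-PCR, ACTB/GAPDH/POLR2A normalization; up or down fit vs DMSO.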

Row | Compound | outcome | AC50
61 | C=C(C)CN(CC)c1c([N+](=O)[O-])cc(C(F)(F)F)cc1[N+](=O)[O-] | inactive | 
62 | N#Cc1c[nH]cc1-c1cccc2c1OC(F)(F)O2 |  | 50 µM (active)
63 | CCOc1nc(C(Cl)(Cl)Cl)ns1 |  | 1.88 µM (active)
64 | CCN(CC)c1nc(C)cc(OP(=S)(OC)OC)n1 | inactive | 
65 | O=C(Nc1ccccc1-c1ccc(Cl)cc1)c1cccnc1Cl | inactive | 
66 | COC(=O)NS(=O)(=O)c1ccc(N)cc1 | inactive | 
67 | CC(C)NC(=O)N1CC(=O)N(c2cc(Cl)cc(Cl)c2)C1=O |  | 15.6 µM (active)
68 | CC(C)Oc1cccc(NC(=O)c2ccccc2C(F)(F)F)c1 | inactive | 
69 | O=C1C2CC=CCC2C(=O)N1SC(Cl)(Cl)Cl (stereo unspecified) | inactive | 
70 | OC(c1ccc(Cl)cc1)(c1ccc(Cl)cc1)C(Cl)(Cl)Cl |  | 81.6 µM (active)
71 | COc1ccc(-c2ccccc2)cc1NNC(=O)OC(C)C | inactive | 
72 | CCCC(=NOCC)C1=C(O)CC(CC(C)SCC)CC1=O (stereo unspecified) | inactive | 
73 | CC(C)=CC1C(C(=O)OCc2coc(Cc3ccccc3)c2)C1(C)C (stereo unspecified) | inactive | 
74 | CC1(C)C(C=C(Cl)Cl)C1C(=O)OC(C#N)c1cccc(Oc2ccccc2)c1 (stereo unspecified) | inactive | 
75 | CO/N=C(/C1=NOCCO1)c1ccccc1Oc1ncnc(Oc2ccccc2Cl)c1F |  | 31.1 µM (active)
76 | CNC(=O)N(C)c1nnc(C(C)(C)C)s1 | inactive | 
77 | N#CN=C1SCCN1Cc1ccc(Cl)nc1 | inactive | 
78 | CCCCOCN(C(=O)CCl)c1c(CC)cccc1CC | inactive | 

Row | Compound | outcome | AC50
79 | Nc1cnn(-c2ccccc2)c(=O)c1Cl | inactive | 
80 | O=c1n(Cl)c(=O)n(Cl)c(=O)n1Cl | inactive | 
81 | CNC(=O)Oc1cccc2ccccc12 | inactive | 
82 | CC(C)N1C(=O)N(c2ccccc2)CSC1=NC(C)(C)C | inactive | 
83 | CCSC(=O)N1CCCCCC1 | inactive | 
84 | COP(=O)(OC)O/C(C)=C/C(=O)N(C)C | inactive | 
85 | Nc1c(Cl)c(F)nc(OCC(=O)O)c1Cl | inactive | 
86 | Cc1cc(C)nc(Nc2ccccc2)n1 | inactive | 
87 | O=C(O)c1c(Cl)ccc2cc(Cl)cnc12 | inactive | 
88 | N#Cc1c(Cl)cccc1Cl | inactive | 
89 | CC1(C)C(C(=O)OC(C#N)c2cccc(Oc3ccccc3)c2)C1(C)C (stereo unspecified) | inactive | 
90 | COCC(C)N(C(=O)CCl)c1c(C)csc1C (stereo unspecified) | inactive | 
91 | Cc1c(COC(=O)[C@@H]2[C@H](/C=C(\Cl)C(F)(F)F)C2(C)C)cccc1-c1ccccc1 | inactive | 
92 | CCCN(CC)CC1COC2(CCC(C(C)(C)C)CC2)O1 (stereo unspecified) | inactive | 
93 | COC(=O)c1c(C(F)F)nc(C(F)(F)F)c(C2=NCCS2)c1CC(C)C | inactive | 
94 | CCCCC(O)(Cn1cncn1)c1ccc(Cl)cc1Cl (stereo unspecified) |  | 76.6 µM (active)
95 | CC(C)N1C(=O)c2ccccc2NS1(=O)=O | inactive | 
96 | CCOP(=S)(OCC)Oc1nc(Cl)n(C(C)C)n1 | inactive | 
